In the library only some 19% were active in any assay of this set; here they are far more common.
KB-V1 MDR tox – kills drug-selected multidrug resistant KB-V1 cells; KB-V1 MDR cells viability, CellTiter-Glo, 72 h; Potency, µM (titrated, usually from 46.1 µM), hits mostly cytotoxic; 3.4% of 400,000 active; AID 1347076; note: nearly all actives have a fitted effect of over 60% in size
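Potencies derive from concentration-effect curves fitted to normalized luminescence (CellTiter-Glo) of KB-V1 cells treated for 72 h at 37 degrees C in phenol-red-free DMEM containing 10% FBS.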
HT1080 IDH1KD tx – toxicity to HT-1080 IDH1 knockdown cells (counter line). HT-1080 IDH1 knockdown viability, ATP luminescence, 48 h. Potency, µM (doses to about 46.1 µM), most hits filed as cytotoxic. 2% of 360,000 active
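Knockdown cells (IDH1KD HT-1080) received compounds 2 h after plating at 750 cells/well and were kept 48 h at 37 °C in 5% FBS RPMI. A CellTiter-Glo luminescence read gave % activity for curve fitting.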
HT1080NT lethal – kills 2HG-producing HT-1080-NT fibrosarcoma cells; HT-1080-NT fibrosarcoma viability, CellTiter-Glo ATP luminescence, 48 h; Potency, µM (titrated, usually from 46.1 µM), usual class: cytotoxic; 1.6% of 360,000 active; AID 686970;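 note: NT is the 2HG producing partner of a matched IDH1 knockdown line; nearly all actives have a fitted effect of over 55% in size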
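Toxicity toward the 2HG-producing NT line was scored as %Activity, normalised to DMSO and no-cell wells, from CellTiter-Glo luminescence after 48 hours' treatment.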
TDP1 cell CPT – DT40-hTDP1 cell growth loss with CPT. chicken DT40 Tdp1-/-;hTDP1 cells + 20 nM CPT, ATP luminescence, 48 h. Potency, µM (titrated, usually from 46.2 µM), usual class: inhibitors. 12% of 420,000 active. AID 686979; note: nearly all actives have a fitted effect of over 55% in size
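Chicken DT40 Tdp1-/- cells stably complemented with human TDP1 were seeded at 400 cells/well in medium containing 20 nM camptothecin, exposed to pin-transferred compounds, and grown at 37 °C for at least 48 hr. Viability was read as ATP luminescence.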
KB-3-1 cytotox – KB-3-1 parental cell cytotoxicity | KB-3-1 viability, CellTiter-Glo ATP luminescence, 72 h | Potency, µM (series often up to 46.1 µM), hits mostly cytotoxic | 1.4% of 400,000 active | AID 1347075; note: nearly all actives have a fitted effect of over 60% in size
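Multi-concentration cytotoxicity screen in KB-3-1 cells grown in DMEM lacking phenol red with 10% FBS. After 72 h at 37 °C with compound, ATP-dependent luminescence was recorded.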
TDP1 cell noCPT – qHTS for Inhibitors of human tyrosyl-DNA phosphodiesterase 1 (TDP1): qHTS in cells in absence of CPT | 15% of 420,000 active | Potency, µM (titrated, usually from 46.2 µM), usual class: inhibitors | DT40 Tdp1-/- hTDP1 cells, no CPT, ATP luminescence, 48 h; note: nearly all actives have a fitted effect of over 55% in size
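Compound effects on proliferation are scored in DT40 Tdp1-/-;hTDP1 cells in the absence of CPT. ATP levels (CellTiter-Glo luminescence) are recorded after a ≥48 hr, 37 °C incubation.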
Hits are given with their value; n = inactive; u = inconclusive; x = no result given; [ ] = dose if it differs, or a comment. Calls come from the whole dose curve; as a rule, active = well fitted curve in the direction sought with a large enough effect; inconclusive = small, poorly fitted or top-dose-only effect, or another doubt; inactive = no such curve, though single readings can be large; an effect the other way counts as inactive or inconclusive.

SMILES	KB-V1 MDR tox	HT1080 IDH1KD tx	HT1080NT lethal	TDP1 cell CPT	KB-3-1 cytotox	TDP1 cell noCPT
O=C(O)CCNS(=O)(=O)c1ccc(Oc2ccccc2)cc1	n	n	n	n	n	n
O=C(Nc1ccc(Cl)cc1Cl)c1cnn2c1NC(=C1CC1)C=C2C(F)F	n	x	x	n	u	n
CCC(=O)N1CCC1(C)C(=O)Nc1cc(-c2ccccc2)nn1C (centres undefined)	n	n	u	n	n	n
O=C(CN1C(=O)NC2(CCCC2)C1=O)Nc1cc(S(=O)(=O)N2CCCCC2)ccc1Cl	u	n	n	u	n	u
CN(C)c1ccc(S(=O)(=O)N2CCC(Cc3ccccc3)CC2)cn1	n	n	n	u	n	u
CCCCN(C)CCNC(=O)c1cc(-c2ccc(Cl)s2)nc2ccccc12	n	x	x	23.1µM	n	23.1µM
CCC(=O)NC(=S)NNC(=O)c1ccc(OC)cc1	u	u	n	29µM	n	22µM
O=C(NCc1ccc2c(c1)OCO2)c1ccc(CS(=O)(=O)c2ccc(Br)cc2)o1	n	n	n	u	n	u
S=C(Nc1ccccc1)N1CCn2cccc2C1c1cccnc1 (centres undefined)	16.4µM	n	n	n	n	n
NC(=O)C1CCN(C(=O)COc2ccc(S(=O)(=O)NCc3ccccc3)cc2Cl)CC1	n	n	n	u	n	n
CC1(C(=O)Nc2cccc(C#N)c2)CCN1C(=O)CCc1ccccc1 (centres undefined)	n	n	n	u	n	u
COc1ccc(/C(O)=C/c2nc3ccc(C(=O)NCCc4cccc(C)c4)cc3[nH]c2=O)cc1OC	n	n	n	2.9µM	10µM	2.3µM
C=CCSc1nnc(C2CCCN(Cc3ccccc3O)C2)n1C (centres undefined)	x	x	x	n	x	n
O=C(CN1C(=O)CC(c2ccccc2)S(=O)(=O)c2ccccc21)N1CCCC1 (centres undefined)	n	n	n	n	n	n
COc1ccc(OC)c(CNC(=O)c2cc3c(-c4ccc(OC)c(OC)c4)nn(C)c3s2)c1	u	x	x	u	n	8.2µM
O=C(CSc1ncn[nH]1)NCc1ccccc1Cl	n	n	n	n	n	n
Cc1cc(Cl)ccc1NC(=O)C1CCN(S(C)(=O)=O)CC1	n	n	n	n	n	n
CN1/C(=C\C(=O)COC(=O)c2ccc(O)c(O)c2)C(C)(C)c2ccccc21	u	u	n	6.5µM	u	6.5µM
CC(=O)C1=C(O)C(=O)N(c2ccc(Br)cn2)C1c1ccc(Br)cc1 (centres undefined)	u	u	u	u	3.7µM	u
c1ccc(C2NCCc3ccccc32)cc1 (centres undefined)	n	u	n	u	n	26µM
COc1ccc(Nc2ncc(C(=O)Nc3cc(Cl)c(OC)cc3OC)c3ccccc23)cc1	n	x	x	u	n	u
Cc1ccc(-c2nc(Cn3c(SCc4ccc(F)cc4)nc4cccnc43)c(C)o2)cc1	x	x	x	0.73µM	x	0.82µM
CCCC1([C@H](O)C/C=C/[C@H]2[C@H](O)CC(=O)[C@@H]2CCCCCCC(=O)OC)CCC1	x	x	x	15µM	x	11µM
CN1C(=O)N(CC(=O)N2CCN(c3ncccn3)CC2)C(=O)C12CCCCC2	n	n	n	n	n	n
COc1ccc2nc(C)cc(NCCN3CCOCC3)c2c1	n	n	n	n	n	n
SMILES	KB-V1 MDR tox	HT1080 IDH1KD tx	HT1080NT lethal	TDP1 cell CPT	KB-3-1 cytotox	TDP1 cell noCPT
COn1c(=S)[nH]c2ccccc2c1=O	n	n	n	n	n	n
CCOC(=O)c1cccc(NS(=O)(=O)c2cc(-c3cnc(C4CC4)o3)ccc2C)c1	n	x	x	2.6µM	n	2.1µM
O=C(N/N=C/c1cc(Br)c(O)c(Br)c1O)c1cccnc1	n	10.3µM	u	20.6µM	u	u
CCCCn1c(SCC(=O)c2ccccc2)nc2c(sc3ccccc32)c1=O	n	x	x	n	n	n
Cc1ccc(S(=O)(=O)N2CCN(C(=O)COC(=O)c3ccccc3OC(F)F)CC2)c(C)c1	n	n	n	n	n	u
COC(=O)C1=COC(C)C2CN3CCc4c([nH]c5cc(OC)c(OC)cc45)C3CC12 (centres undefined)	n	n	n	u	n	u
CCc1nc2cc(C(=O)N[C@H]3CCCCNC3=O)cc(NC(=O)c3ccccc3OC)c2n1C	x	x	x	n	x	n
CCCN(CCC)CCCNC(=O)c1cc2c(-c3ccc(OC)c(OC)c3)nn(C)c2s1	u	20.6µM	u	14.6µM	n	4.61µM
COc1ccc(C(=O)NC(=S)Nc2cc(C)ccn2)cc1[N+](=O)[O-]	n	n	n	16µM	n	u
CCOc1ccc(CCNC(=O)c2ccc3c(c2)N(Cc2ccccc2)C(=O)c2ccccc2S3=O)cc1OCC (centres undefined)	n	x	x	16.4µM	u	5.8µM
CCOC(=O)C1=C(CN2CCN(c3cc(C)ccc3C)CC2)NC(=O)NC1c1ccccc1 (centres undefined)	u	x	x	u	u	18µM
COc1ccc(NS(=O)(=O)c2cccc3ccccc23)cc1	u	u	n	u	u	u
COc1ccc(-c2cc(C(=O)N/N=C(\C)c3cccnc3)c3cc(C)ccc3n2)cc1OC	n	n	n	8.2µM	n	1.16µM
COc1ccc(NC(=O)C(=O)NCc2ccncc2)c(OC)c1	n	n	n	n	n	n
COC(=O)c1ccc(/C=C2/SC(=S)N(CCCC(=O)Nc3ccc(O)cc3)C2=O)cc1	n	n	n	u	u	13µM
Cc1cccc(C)c1NS(=O)(=O)c1ccc(NS(=O)(=O)c2ccc3c(c2)OCCO3)cc1	n	x	x	u	n	u
CCN1CCN(Cc2c(O)ccc3c(=O)c(Oc4ccccc4Cl)c(C(F)(F)F)oc23)CC1	n	x	x	u	n	21µM
CCOc1ccc(CN2CCc3nc(N4CCN(c5ccccc5OC)CC4)ncc3C2)cc1OC	u	x	x	9.2µM	u	10µM
c1ccc(-c2nnc(-c3ccco3)n2-c2ccccc2)cc1	18µM	n	n	n	n	n
